ALOX12 inh: Primary qHTS assay for inhibitors of human arachidonate 12S-lipoxygenase (ALOX12): Round 2; Polyunsaturated fatty acid lipoxygenase ALOX12 (Homo sapiens), P18054; purified 12hLO, xylenol orange hydroperoxide absorbance; Potency, µM (titrated, usually from 108 µM), without a hit: top-dose activity change, negative = inhibition, actives largely listed as inhibitors; 1.1% of 580,000 active; AID 1671190, 2021; further: on the % scale 0 is the no-effect control and ±100 the full control effect
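Hydroperoxide product was detected by ferrous iron/xylenol orange as the 573 to 405 nm absorbance ratio. Arachidonic acid at 40 uM (final) was turned over for 30 min at room temperature by 150 nM human 12hLO, pH 7.0 Hepes buffer, after 15 min compound preincubation.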
JMJD2A Tudor inh: qHTS Assay for Inhibitors of JMJD2A-Tudor Domain. Lysine-specific demethylase 4A (Homo sapiens), O75164. AlphaScreen JMJD2A-Tudor / H3K4me3 peptide binding. Potency, µM (highest dose often 114 µM), for the others: top-dose activity change, negative = inhibition, hits mostly inhibitors. 4.4% of 390,000 active. AID 504339, 2011; further: on the % scale 0 is the no-effect control and ±100 the full control effect; nearly all actives have a fitted effect of over 50% in size
G9a inh: qHTS Assay for Inhibitors of Histone Lysine Methyltransferase G9a; Histone-lysine N-methyltransferase EHMT2 (Homo sapiens), Q96KQ7; G9a H3K9 monomethylation, AlphaScreen, 2 h; Potency, µM (top dose mostly 102 µM), for inactives: top-dose activity, negative = inhibition, hits mostly inhibitors; 8.8% of 350,000 active; further: on the % scale 0 is the no-effect control and ±100 the full control effect; nearly all actives have a fitted effect of over 75% in size
Target sequence (Q96KQ7 913-1193 limits assumed): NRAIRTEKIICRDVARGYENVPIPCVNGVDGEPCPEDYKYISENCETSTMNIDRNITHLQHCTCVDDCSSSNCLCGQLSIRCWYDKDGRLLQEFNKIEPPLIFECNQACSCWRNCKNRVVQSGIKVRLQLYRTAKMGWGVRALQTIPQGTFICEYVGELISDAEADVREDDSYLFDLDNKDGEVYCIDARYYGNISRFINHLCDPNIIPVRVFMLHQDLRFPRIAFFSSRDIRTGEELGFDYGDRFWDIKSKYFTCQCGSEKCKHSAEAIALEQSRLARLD
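G9a (20 nM) was preincubated 15 min with compound, then reacted 2 h at room temperature with 500 nM biotin-H3K9 peptide and 20 µM SAM. Monomethyl-H3K9 detected by AlphaScreen using anti-H3K9me1 antibody.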
BAZ2B inh: qHTS Assay for Inhibitors of BAZ2B. Bromodomain adjacent to zinc finger domain protein 2B (Homo sapiens), Q9UIF8. AlphaScreen BAZ2B-H3K14Ac peptide displacement. Potency, µM (series often up to 114 µM), for inactives: top-dose activity change, negative = inhibition, usual class: inhibitors. 4.4% of 360,000 active. AID 504333, 2011; further: on the % scale 0 is the no-effect control and ±100 the full control effect; nearly all actives have a fitted effect of over 60% in size
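Compounds, titrated to a top concentration of 110 uM, were incubated 30 min at room temperature with preformed BAZ2B/acetyl-K14 H3 peptide complex (50 nM each). Proximity signal was measured by AlphaScreen after 20 min with beads.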
HP1b chromo inh: HTS for Inhibitors of HP1-beta Chromodomain Interactions with Methylated Histone Tails; Chromobox protein homolog 1 (Homo sapiens), P83916; AlphaScreen HP1-beta / biotin-H3K9me3 peptide binding; 0.56% of 390,000 active; AID 540317, 2011; Potency, µM (series often up to 114 µM), inactives show at the highest dose activity change, negative = inhibition, actives largely listed as inhibitors; further: nearly all actives have a fitted effect of over 70% in size
Target sequence (P83916 whole entry, looked up): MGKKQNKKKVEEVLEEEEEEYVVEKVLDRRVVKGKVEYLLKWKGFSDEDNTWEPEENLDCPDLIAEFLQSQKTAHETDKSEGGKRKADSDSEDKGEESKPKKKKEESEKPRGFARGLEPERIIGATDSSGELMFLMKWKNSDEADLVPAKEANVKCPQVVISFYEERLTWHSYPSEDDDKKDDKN
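Compound inhibition of the preformed complex between 50 nM HP1-beta and 50 nM biotinylated H3K9me3 peptide was read by AlphaScreen. Buffer was PBS pH 7.4 with 0.01% Tween-20. Incubations ran 30 min at room temperature, with 10 ug/mL donor/acceptor beads.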
Sfp PPTase inh: qHTS Assay for Inhibitors of Bacillus subtilis Sfp phosphopantetheinyl transferase (PPTase); 4'-phosphopantetheinyl transferase ffp (Bacillus subtilis), Q9F4F7; Biochemical Sfp PPTase activity, qHTS; Potency, µM, for the others: largest response in the series, negative = inhibition, hits mostly inhibitors; 3.5% of 310,000 active; AID 1490, 2009;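 further: the enzyme is Sfp with the accession as filed and its product quenches rhodamine fluorescence; 0% = enzyme reaction without inhibitor and -100% = no enzyme wells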
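Compounds were incubated with enzyme (final 15 nM) for 15 min at room temperature before substrate addition started the reaction. Fluorescence at 525 nm excitation, 598 nm emission was recorded immediately and after 30 minutes.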
Starred values were filed as active, the others as inactive; ! = not active in a repeat; [ ] = dose if it differs, or a comment. Compounds with a hit are over-represented: about 8.7% of the library has one in this group of screens. The call rests on the fitted dose curve; in most records, active means well fitted curve in the direction sought with a large enough effect; inconclusive means small, poorly fitted or top-dose-only effect, or another doubt; inactive means no such curve, though single readings can be large; an effect the other way counts as inactive or inconclusive. Potency means the concentration at half of the fitted maximal effect.

`c1ccc(-c2ccc(C(c3ccccc3)n3ccnc3)cc2)cc1` (stereo not given) gave ALOX12 inh 7.0%, JMJD2A Tudor inh 25.1µM*, G9a inh inconclusive, BAZ2B inh 25.1µM*, HP1b chromo inh -27.9% and Sfp PPTase inh inconclusive.
For CCOC(=O)c1ccc(N=C(c2ccccc2)c2c(O)n(C)c(=O)n(C)c2=O)cc1 the results were ALOX12 inh 0.0%, JMJD2A Tudor inh 11.4%, G9a inh 50.1µM*, BAZ2B inh -12.1%, HP1b chromo inh 47.2% and Sfp PPTase inh inconclusive.
Screening Cc1ccc(OCCOc2cccc(C=C3C(=O)NC(=O)NC3=O)c2)cc1 returned ALOX12 inh 31.6µM*, JMJD2A Tudor inh inconclusive, G9a inh inconclusive, BAZ2B inh inconclusive, HP1b chromo inh 15.0% and Sfp PPTase inh 63.1µM*.
For O=C(CF)NC(Nc1cccc2cccnc12)C(Cl)(Cl)Cl (stereo not given) the results were ALOX12 inh 0.0%, JMJD2A Tudor inh -1.6%, G9a inh -46.5%, BAZ2B inh -1.5%, HP1b chromo inh 17.2% and Sfp PPTase inh 18.3%.
`N#Cc1ccc(NC(=O)CN2CCN(C(=O)c3cccs3)CC2)cc1Cl` gave ALOX12 inh -4.5%, JMJD2A Tudor inh -9.0%, G9a inh 39.8µM*, BAZ2B inh -6.7% and HP1b chromo inh 29.0%.
For N#C/C(=C\c1ccc(O)cc1)C(=O)O (tested in a mixture with another compound) the results were ALOX12 inh -7.2%, JMJD2A Tudor inh -14.4% and HP1b chromo inh 9.9%.
`C#C[C@H]1CN2CC[C@H]1C[C@@H]2CNC(=O)c1ccc2ccccc2c1` gave ALOX12 inh 5.8%[176 µM].
Screening Cc1nc(-c2ccccc2)cc([C@H]2CN3CC[C@H]2C[C@@H]3CNC(=O)C2CCC2)n1 returned ALOX12 inh 23.0%[176 µM].
C[CH2][Hg][S]c1ccccc1C(=O)O was read as ALOX12 inh 5.62µM*, JMJD2A Tudor inh 17.8µM*, G9a inh inconclusive, HP1b chromo inh inconclusive and Sfp PPTase inh 15.8µM*.
For CCn1c(NN=O)nc2ccccc21 the results were ALOX12 inh inconclusive, JMJD2A Tudor inh 89.1µM*, G9a inh inconclusive, BAZ2B inh 56.2µM*, HP1b chromo inh -20.5% and Sfp PPTase inh 50.1µM*.
CCOP(=S)(OCC)Oc1cc(C)oc(=O)c1 was read as ALOX12 inh -5.6%, JMJD2A Tudor inh -24.0%, BAZ2B inh inconclusive, HP1b chromo inh -11.4% and Sfp PPTase inh 20µM*.
Cn1c(O)c(C(=Nc2ccc(F)cc2)c2ccccc2Cl)c(=O)n(C)c1=O was read as ALOX12 inh 497.4%, JMJD2A Tudor inh -22.0%, BAZ2B inh -38.3%, HP1b chromo inh 5.3% and Sfp PPTase inh -0.8%.
For COc1ccc(NC(=O)CCc2nc(C3=CCN(Cc4cccc(Cl)c4)CC3)no2)cc1OC the results were ALOX12 inh inconclusive, JMJD2A Tudor inh 56.2µM*, G9a inh 28.2µM*, BAZ2B inh 50.1µM* and HP1b chromo inh -4.5%[57 µM].
For CCCC[N+]12CCC(CC1)C(=C(c1ccccc1)c1ccccc1)C2 the results were ALOX12 inh inconclusive, JMJD2A Tudor inh inconclusive, G9a inh 10µM*, BAZ2B inh 50.1µM*, HP1b chromo inh inconclusive and Sfp PPTase inh 1.2%.
O=C1NC(=O)C(=Cc2ccc(N3CCOCC3)o2)C(=O)N1 was read as ALOX12 inh -11.1%, JMJD2A Tudor inh -18.2%, G9a inh inconclusive, BAZ2B inh inconclusive, HP1b chromo inh 1.9% and Sfp PPTase inh -18.7%.
For O=C(O)c1cc[c]([Hg][Cl])cc1 the results were JMJD2A Tudor inh 0.891µM*, G9a inh 1µM*!, BAZ2B inh 1.26µM* and HP1b chromo inh inconclusive.
`Cc1c(N=Nc2c(O)[nH]c(=S)[nH]c2=O)c(=O)n(-c2ccccc2)n1C` gave ALOX12 inh -15.0%, JMJD2A Tudor inh 12.6µM*, G9a inh 2µM*, BAZ2B inh 4.47µM*, HP1b chromo inh 26.6% and Sfp PPTase inh 44.7µM*.
For Cc1nc(-c2ccc(N(C)C)cc2)cc([C@H]2CN3CC[C@H]2C[C@@H]3COC(=O)Nc2ccc(C(C)C)cc2)n1 the results were ALOX12 inh -29.7%.
For O=C1NC[C@H]2CN(Cc3nccs3)CCN12 the results were ALOX12 inh 45.4%[176 µM].
Screening C=CCN1C(=O)/C(=C/c2ccc(N3CCOCC3)o2)C(=O)NC1=S returned ALOX12 inh -13.8%, JMJD2A Tudor inh -11.6%, G9a inh inconclusive, BAZ2B inh inconclusive, HP1b chromo inh 6.8% and Sfp PPTase inh -5.3%.
`Cc1cc(-c2n[nH]c(=S)n2CC(C)C)cs1` gave ALOX12 inh inconclusive, JMJD2A Tudor inh 5.62µM*, G9a inh 3.16µM*, BAZ2B inh -5.0%, HP1b chromo inh inconclusive and Sfp PPTase inh 1.7%.
Screening CCCn1c(C)c(C(=O)NCC2CC2)c2cc(OC)ccc21 returned ALOX12 inh -2.0%.
Screening Cn1ccnc1P(=S)(c1nccn1C)N1CCOCC1 returned ALOX12 inh inconclusive, JMJD2A Tudor inh 35.5µM*, G9a inh inconclusive, BAZ2B inh inconclusive, HP1b chromo inh inconclusive and Sfp PPTase inh inconclusive.
For O=C(Cc1cccc(F)c1)N1[C@H]2CC[C@@H]1c1cnc(-c3ccc(F)cc3)nc1C2 the results were ALOX12 inh 17.0%.
For CN1CCN(C(=O)Cc2c[nH]c3ncc(-c4ccccc4F)cc23)CC1 the results were ALOX12 inh -0.9%[176 µM].
`COC(=O)c1nc(-c2ccc3c(n2)C(=O)C(N)=C(OC)C3=O)c(N)c(-c2ccc(OC)c(OC)c2O)c1C` gave ALOX12 inh 15.8µM*, JMJD2A Tudor inh -31.0%, G9a inh 10µM*, BAZ2B inh inconclusive, HP1b chromo inh -3.8% and Sfp PPTase inh 15.8µM*.
`Cn1ccnc1P(=S)(c1nccn1C)c1nccn1C` gave ALOX12 inh 3.6%, JMJD2A Tudor inh 31.6µM*, G9a inh 3.55µM*, BAZ2B inh inconclusive, HP1b chromo inh 3.8% and Sfp PPTase inh 50.1µM*.

Assay outcomes as filed in PubChem.
